Compound activity (PubChem)
Rows were chosen to be rich in hits. Some 19% of all compounds tested hit in one or more screens of this group.
IL-1B inflam inh: inflammasome signaling inhibition, IL-1 beta readout | THP-1 LPS/ATP IL-1B secretion, AlphaLISA, 16 h; stronger effect = lower value | activity change, % at 57.5 µM | 360,000 compounds, 4.7% hits | AID 743279; in the data active = activity change below about -50%; inconclusive = mostly about -30% to -49%
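THP-1 cells pretreated 1 hr with compounds (up to 57.5 uM final), then stimulated with LPS (250 ng/mL final) plus ATP (1.25 mM final); secreted IL-1B measured by AlphaLISA after 16 hr, decreased signal indicating inhibition.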
ELG1 repair inh: blocks ELG1-dependent DNA repair in HEK293T cells; Potency, µM (top dose mostly 46.1 µM), without a hit: at the highest dose activity change, negative = inhibition, actives largely listed as inhibitors; 330,000 compounds, 2.3% hits; HEK293T ELG1-luciferase reporter, luminescence, 16 h; DNA damage induced by 5-fluorouridine; note: potency is the fitted concentration of half-maximal effect; nearly all actives have a fitted effect of over 55% in size
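DMSO vehicle served as the neutral condition. Each well held 2,000 cells given 5-fluorouridine plus compound; after 16 hr at 37 °C/5% CO2, ONE-Glo was added and luciferase measured 30 min later.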
DT40 TDP1 CPT: growth inhibition of DT40 Tdp1-/-;hTDP1 cells with camptothecin (screen for TDP1 inhibitors) | 420,000 compounds, 12% hits | Potency, µM (titrated, usually from 46.2 µM), inactives show top-dose activity change, negative = growth inhibition, most hits filed as inhibitors | chicken DT40 Tdp1-/-;hTDP1 cells + 20 nM CPT, ATP luminescence, 48 h | AID 686979; note: potency is the fitted concentration of half-maximal effect; nearly all actives have a fitted effect of over 55% in size
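Chicken DT40 Tdp1-/- cells stably complemented with human TDP1 were seeded at 400 cells/well in medium containing 20 nM camptothecin, exposed to pin-transferred compounds, and grown at 37 °C for at least 48 hr. Viability was read as ATP luminescence.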
HT1080 IDH1KD tx: toxicity to HT-1080 IDH1 knockdown cells (counter line); HT-1080 IDH1 knockdown viability, ATP luminescence, 48 h; Potency, µM (highest dose often 46.1 µM), for inactives: top-dose activity, negative = toxicity, usual class: cytotoxic; 360,000 compounds, 2% hits; AID 686971;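 note: potency is the fitted concentration of half-maximal effect; 0% = DMSO wells and -100% = cell-free medium wells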
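Cytotoxicity counter-line: IDH1KD HT-1080, 48 h, CellTiter-Glo. Curves classed by r2, magnitude and activity.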
DT40 TDP1 no CPT: qHTS for Inhibitors of human tyrosyl-DNA phosphodiesterase 1 (TDP1): qHTS in cells in absence of CPT; DT40 Tdp1-/- hTDP1 cells, no CPT, ATP luminescence, 48 h; Potency, µM (top dose mostly 46.2 µM), for the others: top-dose activity change, negative = growth inhibition, usual class: inhibitors; AID 686978, 2013; 420,000 compounds, 15% hits; note: potency is the fitted concentration of half-maximal effect; nearly all actives have a fitted effect of over 55% in size
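Cells were dispensed at 400 per well, compounds added by pin tool, plates incubated ≥48 hr at 37 °C, then CellTiter-Glo added for 30 min at room temperature before luminescence reading. Line: DT40 Tdp1-/- complemented with hTDP1; camptothecin omitted.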
HT1080NT lethal: kills 2HG-producing HT-1080-NT fibrosarcoma cells; HT-1080-NT fibrosarcoma viability, CellTiter-Glo ATP luminescence, 48 h; Potency, µM (titrated, usually from 46.1 µM), without a hit: top-dose activity, negative = less viability, usual class: cytotoxic; 360,000 compounds, 1.6% hits; AID 686970;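 note: NT is the 2HG producing partner of a matched IDH1 knockdown line; potency is the fitted concentration of half-maximal effect; 0% = DMSO-treated cells and -100% = media-only wells without cells; nearly all actives have a fitted effect of over 55% in size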
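Luminescent CellTiter-Glo readout after 48 hours of compound exposure at 37 degrees C defined viability of HT-1080-NT cells. Activity was normalized to DMSO wells and cell-free media wells; concentration-response curves were fitted and assigned curve classes.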
Numbers without * were called inactive; ? = inconclusive; nt = not tested or not shown; [ ] = remark or other dose. Unless noted, calls come from the whole dose curve; as a rule, active = well fitted curve in the direction sought with a large enough effect; inconclusive = small, poorly fitted or top-dose-only effect, or another doubt; inactive = no such curve, though single readings can be large; an effect the other way counts as inactive or inconclusive. Unless noted, % is set by controls: 0 for no effect and ±100 for the full control effect.

SMILES	IL-1B inflam inh	ELG1 repair inh	DT40 TDP1 CPT	HT1080 IDH1KD tx	DT40 TDP1 no CPT	HT1080NT lethal
COC(=O)c1cc2oc3ccccc3c2n1Cc1nc(-c2ccc(Cl)cc2)oc1C	nt	nt	-9.1%	nt	-11.6%	nt
CCn1nc(C)cc1C(=O)NCC1Cc2cccc(-c3cccnc3)c2O1 (stereo unspecified)	nt	nt	11.9%[9.04 µM]	nt	?	nt
O=c1[nH]c2ccc(NCc3ccc(-c4ccccc4F)o3)cc2[nH]1	nt	nt	23.1µM*	nt	18.4µM*	nt
C=C1C(=O)[C@]23C[C@H]1CC[C@H]2[C@]1(C)[C@@H](OC(C)=O)CC[C@@](C)(C(=O)O)[C@H]1C[C@@H]3O	-78.3*	nt	1.03µM*	5.8µM*	1.03µM*	6.51µM*
CCOc1cc(/C=N/O)cc(Br)c1OCc1ccc(Cl)cc1	-77.8*	?	?	?	?	?
CC1(C(=O)Nc2cccc(OC(F)(F)F)c2)Cc2c(-c3cccc(C(F)(F)F)c3)ccnc2O1 (stereo unspecified)	14.0	nt	?	?	?	?
O=C(c1cccc(NC2=NC3CS(=O)(=O)CC3S2)c1)N1CCN(c2cccc(Cl)c2)CC1 (stereo unspecified)	-15.0	-13.4%	?	5.0%	?	-0.5%
CC1CCCCN1C(=O)c1ccc(NC(=O)c2ccccc2Cl)cc1 (stereo unspecified)	?	-18.2%	-0.4%	6.0%	-29.2%	3.2%
COC(=O)c1ccc(NC(=O)C(=O)NCC(c2cccnc2)N2CCc3ccccc32)cc1 (stereo unspecified)	nt	nt	14.6µM*	nt	16.4µM*	nt
CCn1c(SCC(=O)Nc2cc(OC)ccc2OC)nc2c(c1=O)SCC2	-1.0	6.6%	?	-18.7%	25.9µM*	-8.2%
COc1ccc(-c2[nH]c3ccccc3c2SCCN)cc1	-59.2*	?	?	-28.3%	?	-9.5%
COc1ccc(C(=O)CSc2nnc(-c3ccc(C)cc3)o2)cc1	1.0	0.0%	-2.7%	-2.4%	-18.9%	1.0%
COc1c2c(c(OC)c3ccccc13)[C@@]1(OC2)O[C@H](CCO)C[C@H](O)[C@H]1O	0.0	nt	1.2%	3.8%	0.7%	4.1%
CCc1cccc2c1NC(=O)C2(O)CC(=O)c1cccs1 (stereo unspecified)	0.0	6.8%	3.7%	9.1%	-19.2%	0.6%
Cc1ccc(C)c(N2CCN(C(=O)c3cc4c(=O)n(Cc5cccnc5)ccc4nc3C)CC2)c1	nt	nt	23.1µM*	nt	?	nt
COC(=O)c1ccc(CC(=O)c2ccc(O)cc2O)o1	25.2	-22.6%	?	8.0%	?	12.7%
CN1CCN(Cc2nc3c(c(=O)n(C)c(=O)n3C)n2CCCc2ccccc2)CC1	-2.1	1.7%	-8.1%	1.9%	-13.7%	6.2%
CC(=O)Nc1ccc(NC(=O)c2ccc(NC(=O)c3ccccc3)cc2)cc1	-4.2	15.3%	11.0%	1.7%	11.4%	17.2%
Clc1ccc2nc(-c3cccc(SC4CCCCC4)c3)c(NCc3ccccc3)n2c1	-24.3	?	16.4µM*	0.1%	?	-0.2%
CN(C)CCCN(C(=O)CCS(=O)(=O)c1ccccc1)c1nc2cc3c(cc2s1)OCO3	-106.8*	?	1.3µM*	5.7%	1.46µM*	-10.7%
COc1ccc(C(=O)/C=C2\Sc3ccccc3N2C)cc1	-2.4	?	-2.6%	-6.9%	?	-1.2%
CCOCCc1c(O)nc(SCCOc2ccc(C)c(C)c2)[nH]c1=O	19.9	0.0%	1.5%	6.5%	-9.5%	9.2%
COc1ccccc1CC(=O)NC1CCCc2ccccc21 (stereo unspecified)	0.0	-4.1%	?	12.0%	?	8.2%
CC(=O)Oc1ccc(OC(C)=O)c2c1CC1(C)OC1(C)C2 (stereo unspecified)	0.6	nt	-13.8%	4.3%	?	2.3%
O=C(Cn1ncc2c([nH]c3ccccc32)c1=O)Nc1cccc(C(F)(F)F)c1	nt	nt	0.5%	nt	1.9%	nt
SMILES	IL-1B inflam inh	ELG1 repair inh	DT40 TDP1 CPT	HT1080 IDH1KD tx	DT40 TDP1 no CPT	HT1080NT lethal
CC(C)Cn1nc(C(=O)NCc2ccccc2CN2CCCC2)c2ccccc2c1=O	?	-16.9%	?	0.2%	?	-0.5%
CCN1CCN(Cc2c(O)ccc3c2O/C(=C\C=C\c2ccccc2)C3=O)CC1	-100.4*	?	25.9µM*	?	11.6µM*	?
COc1cc(/C=C2/SC(=Nc3ccc(O)cc3)NC2=O)ccc1O	?	?	1.03µM*	1.16µM*	0.651µM*	0.651µM*
COc1ccc(C(=O)NCc2nnc(SCC(=O)Nc3nc4ccccc4s3)o2)cc1	12.0	0.3%	29.1µM*	0.4%	?	?
CCOC(=O)c1c(NC(=O)COC(=O)Cn2cnc3ccccc32)sc2c1CCC(C)C2 (stereo unspecified)	14.6	-7.6%	23.7%	1.9%	?	-1.5%
COc1ccc(C)cc1-n1c(SCC(=O)Nc2cccc(C(=O)O)c2)nc2ccccc2c1=O	-7.0	7.1%	4.1%	-1.3%	0.3%	-0.3%
COc1cc(-c2nnc(SCC(=O)Oc3ccccc3)o2)cc(OC)c1OC	nt	nt	-2.3%	nt	4.7%	nt
O=C(Nc1ccccc1C(=O)NC(Cc1ccccc1)C(=O)NC1CCCCC1)c1ccccc1 (stereo unspecified)	17.6	?	?	-2.9%	25.9µM*	-6.7%
CCOc1cc(/C=N/O)ccc1OCc1ccc(C)cc1	-2.6	?	?	?	23.1µM*	?
CN(C)c1ccc(C(=O)c2ccc(O)cc2O)cc1	40.1	?	?	-14.6%	?	-6.5%
CCCNc1nc2c(c(=O)n(C)c(=O)n2C)n1CCCc1ccccc1	2.4	-15.9%	13µM*	-1.2%	18.4µM*	3.7%
CC(=O)Nc1ccc(S(=O)(=O)N2CCC(c3ccncc3)CC2)cc1	nt	nt	5.17µM*	nt	2.59µM*	nt
c1ccc2c(c1)Nc1ccncc1S2	-94.1*	18.3µM*	-18.8%	-19.3%	?	-28.1%
Cc1c(C(=O)Nc2cccc(Cl)c2)sc2nc3n(c(=O)c12)N=C(c1cccc(Br)c1)CS3	nt	nt	-16.5%	nt	-14.4%	nt
COc1cc(/C=C/C(=O)OCC(=O)c2ccc(OC(F)F)cc2)ccc1O	-23.4	18.3µM*	?	?	14.6µM*	-19.0%
O=C1CCC/C1=c1\s/c(=C/c2cccnc2)c(=O)n1-c1ccccc1	-73.2*	nt	?	-0.7%	?	1.6%
Cc1cc(Cl)ccc1NC(=O)CCC(=O)N/N=C/c1cc([N+](=O)[O-])ccc1O	68.4	7.3µM*	6.51µM*	-22.1%	8.2µM*	-18.1%
